Only some compounds are listed: those with a hit (about 19% of all), similar ones and a draw of the others.
IL1B secr inh – inhibitors of inflammasome signaling (IL-1 beta secretion); THP-1 LPS/ATP IL-1B secretion, AlphaLISA, 16 h; hits give low values; activity change, % at 57.5 µM; 360,000 compounds, 4.7% hits; AID 743279; in the data active means activity change below about -50%; inconclusive means mostly about -30% to -49%; further: on the % scale 0 is the no-effect control and ±100 the full control effect
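THP-1 cells pretreated 1 hr with compounds (up to 57.5 uM final), then stimulated with LPS (250 ng/mL final) plus ATP (1.25 mM final); secreted IL-1B measured by AlphaLISA after 16 hr, decreased signal indicating inhibition.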
Chronic BCR inh – chronic active BCR signaling inhibition; ABC-DLBCL IkBa-CBG/CBR reporter, luminescence ratio, 4 h; 340,000 compounds, 0.05% hits; AID 493014; Potency, µM (doses to about 46.1 µM), inactives show top-dose activity change, negative = inhibition, usual class: inhibitors; active means well fitted inhibition curve with a large enough effect in the signal ratio, with a control signal flat, not every such curve was filed as active; inconclusive means small, poorly fitted or top-dose-only effect, or effect the other way, or a change in a side signal; the % refers to the signal ratio;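 further: potency means the concentration at half of the fitted maximal effect; plate controls were basal doxycycline-induced cells for no effect and cells given 10 µM MG132 for full effect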
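TMD8 ABC-DLBCL cells carrying doxycycline-inducible green luciferase fused to IkappaBalpha plus unfused red luciferase were exposed to compounds (up to 46 uM) for 4 hrs at 37C. Activity came from the overlap-corrected green/red luminescence ratio.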
MCF10A rereplic – induces DNA re-replication in MCF 10a normal breast cells; MCF 10A DNA re-replication, Hoechst nuclear intensity, 48 h; Potency, µM (top dose mostly 46.1 µM), for inactives: at the top dose activity, positive = re-replication, usual class: activators; 350,000 compounds, 2.9% hits; further: potency means the concentration at half of the fitted maximal effect; % of control where 0% means no effect; nearly all actives have a fitted effect of over 50% in size
SW480 rereplic – induces DNA re-replication in SW480 colon adenocarcinoma cells | Potency, µM (highest dose often 46.1 µM), for inactives: at the highest dose re-replication activation, usual class: activators | 340,000 compounds, 1.8% hits | SW480 DNA re-replication, Hoechst DNA content imaging, 48 h; further: potency means the concentration at half of the fitted maximal effect; % of control where 0% means no effect; nearly all actives have a fitted effect of over 55% in size
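Image-based read-out: total Hoechst fluorescence of nuclei (405 nm excitation, 500-530 nm emission), with hits raising the fraction of high-intensity nuclei. SW480 colon cells incubated 48 hr with compounds at 37 C.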
TDP1 cell CPT – growth inhibition of DT40 Tdp1-/-;hTDP1 cells with camptothecin (screen for TDP1 inhibitors) | 420,000 compounds, 12% hits | Potency, µM (highest dose often 46.2 µM), inactives show at the highest dose activity change, negative = growth inhibition, hits mostly inhibitors | chicken DT40 Tdp1-/-;hTDP1 cells + 20 nM CPT, ATP luminescence, 48 h | AID 686979; further: potency means the concentration at half of the fitted maximal effect; on the % scale 0 is the no-effect control and ±100 the full control effect; nearly all actives have a fitted effect of over 55% in size
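Cell growth measured by CellTiter-Glo luminescence after a minimum 48 h, 37 C compound exposure with 20 nM CPT in Tdp1-knockout DT40 cells stably expressing hTDP1, seeded 400/well; qHTS titration format.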
DT40 TDP1 no CPT – qHTS for Inhibitors of human tyrosyl-DNA phosphodiesterase 1 (TDP1): qHTS in cells in absence of CPT; DT40 Tdp1-/- hTDP1 cells, no CPT, ATP luminescence, 48 h; Potency, µM (titrated, usually from 46.2 µM), for inactives: at the highest dose activity change, negative = growth inhibition, hits mostly inhibitors; 420,000 compounds, 15% hits; AID 686978, 2013; further: potency means the concentration at half of the fitted maximal effect; on the % scale 0 is the no-effect control and ±100 the full control effect; nearly all actives have a fitted effect of over 55% in size
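Growth of hTDP1-complemented DT40 Tdp1-knockout cells is measured by ATP luminescence after at least 48 hr compound exposure at 37 °C, with DMSO substituting for the 20 nM CPT used in the parallel screen.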
* hit, by the source's call; ? = inconclusive; . = no result given; [ ] = dose if it differs, or a comment. Unless noted, the call rests on the fitted dose curve; in most records, active means well fitted curve in the direction sought with a large enough effect; inconclusive means small, poorly fitted or top-dose-only effect, or another doubt; inactive means no such curve, though single readings can be large; an effect the other way counts as inactive or inconclusive.

SMILES	IL1B secr inh	Chronic BCR inh	MCF10A rereplic	SW480 rereplic	TDP1 cell CPT	DT40 TDP1 no CPT
COc1ccc(-c2cc(C(=O)Nc3c(C)nn(Cc4ccc(C)cc4)c3C)no2)cc1OC	.	.	.	.	?	-5%
CCc1ccc(NC(=O)C2CCN(S(=O)(=O)c3cccc(-c4noc(C)n4)c3)CC2)cc1	.	-3%	.	.	21µM*	15µM*
COc1ccc(OCC(=O)OCC(=O)c2ccc(OC)c(F)c2)cc1	-15	3%	-1%	13%	3%	2%
Cc1ccc(C=Nc2ccccc2C(=O)Nc2ccccc2)cc1	22	-1%	?	-1%	?	12µM*
CCOC(=O)c1ccc(N=c2sc(C(=O)OC)cc(=O)n2Cc2ccco2)cc1	-22	?	?	?	13µM*	21µM*
COc1ccc(CNC(=O)C(c2ccco2)N(C(=O)c2ccccn2)c2ccccc2)cc1 (configuration not stated)	-2	?	-6%	0%	10µM*	23µM*
CCOC(=O)C1CCN(c2ncnc3c2oc2ccccc23)CC1	11	-7%	?	3%	?	16µM*
CC(C)C(=O)N1c2ncnn2C2(CCCCC2)[C@@H]2CCCC[C@@H]21	.	.	.	.	16µM*	10µM*
CCOC(=O)C1CCCN(C(=O)c2cc(=O)c3ccccc3o2)C1 (configuration not stated)	20	12%	1%	1%	0%	0%
CC(C)(C)OC(=O)N[C@H]1C=C[C@@H](OC(=O)CC(=O)OCC(F)(F)F)C1	28	2%	8%	-9%	-1%	2%
CCCCn1c(-c2cccs2)nc2nc3ccccc3nc21	5	19%	14%	?	?	23µM*
COC(=O)C(Cc1ccc(O)cc1)NC(=O)C(C)NC(=O)c1ccc(C(C)(C)C)cc1 (configuration not stated)	33	0%	11%	-7%	-10%	?
O=C(Nc1ccncc1)C1CC1c1ccccc1 (configuration not stated)	-2	?	1%	-1%[9.22 µM]	16µM*	?
CCCn1cnc2scc(-c3ccc(C)c(C)c3)c2c1=O	8	3%	7%	-5%	?	21µM*
NS(=O)(=O)c1ccc(CNC(=S)NC2CC2)cc1	8	2%	0%	1%	15%	1%
CCC(C)NCCCOc1ccc(C)cc1OC (configuration not stated)	-1	-2%	?	-3%	-7%	-21%
COc1ccc(N(CC(=O)NCc2ccccc2Cl)S(=O)(=O)c2c(C)[nH]c(=O)[nH]c2=O)cc1	.	.	.	.	-1%	-13%
CC1CCN(S(=O)(=O)c2ccc3nc(NCc4ccc(F)cc4)ccc3c2)CC1	.	.	.	.	13µM*	13µM*
O=C(Nc1ccc2ccccc2c1)c1ccc(NS(=O)(=O)c2ccc(Br)s2)cc1	3	?	?	7%	-6%	-22%
COc1cc(NC(=O)Cn2c(=O)n(Cc3ccccc3Cl)c(=O)c3cc(OC)c(OC)cc32)cc(OC)c1	.	.	.	.	-25%	-29%
COc1cccc(CNC(=O)Cn2nc(N3CCN(c4ccccc4OC)CC3)ccc2=O)c1	.	.	.	.	18µM*	21µM*
COc1ccc(C(CCNCc2ccc(OC)c(OC)c2)c2ccc(F)cc2)cc1 (configuration not stated)	0	-2%	5%	?	4%	-7%
O=c1[nH][nH]c(=O)c2c1[nH]c(=S)n2Cc1ccccc1	8	.	0%	-5%	0%	-3%
NC(Cc1cc(I)c(Oc2cc(I)c(O)c(I)c2)c(I)c1)C(=O)O (configuration not stated)	.	.	.	.	7%	-14%
C=CC[C@@H](CC(=O)NCCO)C(=O)NC[C@H](OC(=O)[C@@H](CC=C)CC(=O)OC(C)(C)C)c1ccccc1	9	2%	0%	-21%	?	?
SMILES	IL1B secr inh	Chronic BCR inh	MCF10A rereplic	SW480 rereplic	TDP1 cell CPT	DT40 TDP1 no CPT
Cc1ccc(OCC(=O)N(Cc2ccc(N(C)C)cc2)CC2CCCO2)cc1C (configuration not stated)	.	.	.	.	15µM*	15µM*
Cc1oc(-c2ccc(F)cc2)nc1CN1CCCC(C(=O)N2CCOCC2)C1 (configuration not stated)	-6	?	8%	-35%	-27%	-2%
FC(F)(F)C(F)(F)c1nc2nc(Cl)c(Cl)nc2[nH]1	52	.	.	.	?	?
Clc1cccc(-n2ncc3c(N4CCCCCC4)ncnc32)c1	.	1%	.	.	-22%	-14%
Cc1cccc(Sc2ccc([N+](=O)[O-])cc2[N+](=O)[O-])n1	-171*	-4%	?	5%	3.3µM*	3.3µM*
CN(C)c1ccc(S(=O)(=O)N2CCCCC2)cc1NC(=O)C1CSC2(C)CCC(=O)N12 (configuration not stated)	-27	?	11%	-19%	-25%	26µM*
CCOc1ccc(-n2c(SCC(=O)N3CCC(C)CC3)nc3c([nH]c4ccccc43)c2=O)cc1	.	.	.	.	2.1µM*	5.2µM*
Cc1cc2c(cc1C)N[C@]1(C[C@H]3CCCC(=O)N4CC[C@@H](C1)[C@@H]34)C(=NC1CCCCC1)N2	.	.	.	.	-29%	-25%
C1=Nc2c(NCc3ccccc3)ncnc2Oc2ccccc21	-23	?	?	0%[9.22 µM]	3.7µM*	1µM*
O=S(=O)(NCCS(=O)(=O)N1CCN(c2ccc(F)cc2)CC1)c1ccc(F)cc1	31	.	.	.	-17%	-25%
COc1ccc(Nc2ncccc2C(=O)Nc2ccccc2)cc1	-13	?	-1%	?	23µM*	29µM*
NC(=O)CC(NSc1ccccc1[N+](=O)[O-])C(=O)O (configuration not stated)	-1	-2%	0%	?	16µM*	18µM*
CCn1c(=O)c(C(=O)NCCc2ccc(OC)c(OC)c2)c(O)c2ccccc21	11	?	?	8%	16µM*	21µM*
COc1cc2c(cc1OC)C(=O)C(c1ccc3c(c1)OCO3)CC2 (configuration not stated)	-18	.	.	.	?	?

Screening results from PubChem BioAssay.
